# Measurements reported in PubChem BioAssay (EPA / NIEHS).
# Where “and” joins values, the source holds several entries; their conditions need not be identical. Identical values can stand only once. Records with an inconclusive call do not appear. Calls of active or inactive are those of the source. How the source made its calls: active means hit-call score of the fitted dose curve at least 0.9, where 1 is the maximum; inconclusive means response in the unintended direction; inactive means score below 0.9.
# Tests used:
# [1] = STM_H9_NormalizedViability: Cytotoxicity Assessment at 120 hours in the Stemina devTOX quickPredict H9 human embryonic stem cell (hESC)-based Assay (AID 2283784)
# In short: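 Undifferentiated H9 hESCs kept pluripotent were exposed to compound, with media and chemical replaced every 24h. CellTiter-Fluor protease-substrate fluorescence was background-corrected and normalized per plate to the 0.1% DMSO vehicle; signal loss indicates reduced viability.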
# AR (gene 367) [2] = molecular target: AR (gene 367) (UniProt P10275); experiment: ACEA_AR_antagonist_80hr: ACEA Biosciences xCELLigence Real-Time Cell Analysis on Androgen Receptor Antagonism for Proliferation (AID 2283787);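 further: 22Rv1 human prostate cancer cells with growth followed by electrical impedance; hits lower the impedance growth signal relative to DMSO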
# In short: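 22Rv1 cells in assay medium, growth tracked by electrical impedance; compounds eight-point 1:4 dilutions from 100 uM final, duplicate plates. Endpoint at 80 h; loss of signal versus DMSO.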
# AR (gene 367) [3] = molecular target: AR (gene 367) (UniProt P10275); experiment: ACEA_AR_agonist_80hr: ACEA Biosciences xCELLigence Real-Time Cell Analysis on Androgen Receptor Agonism for Proliferation (AID 2283783);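 further: hits increase impedance growth signal above DMSO baseline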
# In short: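 Proliferation of 22Rv1 prostate cancer cells tracked by electrical impedance, endpoint taken at 80 hours after dosing. Eight-point 1:4 dilutions from 100 uM maximum final, duplicate; testosterone and MG132 as positive controls, assay media as negative.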
# [4] = ACEA_ER_AUC_viability: ACEA Biosciences xCELLigence Real-Time Cell Analysis on Estrogen Receptor Agonism for Viability (AID 2283782);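 further: continuous compound exposure with impedance area under curve over 80 h; hit means loss of impedance signal meaning reduced cell growth or viability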
# In short: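 T47D cells preconditioned in phenol red-free RPMI with charcoal-stripped FBS, then dosed with 8-point 1:4 series from 100 uM (up to 0.5% DMSO). Impedance monitored up to ~80 h; area-under-curve loss versus DMSO taken as viability.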
# [5] = molecular target: Estrogen receptor beta (Homo sapiens) (UniProt Q92731); experiment: ATG_hERb_XSP1: Attagene TRANS-FACTORIAL Multi-Species (XSP1) HepG2 Assay for human Estrogen Receptor (ESR2) (AID 2283788)
# In short: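 HepG2 cells transiently transfected with GAL4-UAS multiplexed reporter units, 3 nM 6-alpha-fluorotestosterone present; 24 h exposure. Reporter mRNA measured by RT-PCR, fluorescent labelling and capillary electrophoresis; gain of signal fitted against DMSO.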
# [6] = molecular target: GAL4 Transcription Factor (Internal Marker), GAL4 (gene 855828) (UniProt P04386); experiment: ATG_GAL4_XSP1: Attagene TRANS-FACTORIAL Multi-Species (XSP1) HepG2 Assay for GAL4 Transcription Factor (Internal Marker) (AID 2283789)
# In short: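 HepG2 cells transiently transfected with multiplexed GAL4-UAS reporter units were exposed for 24 h with 3 nM 6-alpha-fluorotestosterone present. Reporter mRNA was quantified by RT-PCR, FAM labelling, HpaI digestion and capillary electrophoresis; background-control readout, gain-of-signal versus DMSO.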
# [7] = ATG_M_19_XSP1: Attagene TRANS-FACTORIAL Multi-Species (XSP1) HepG2 Assay for M19 Transcription Factor (Internal Marker) (AID 2283798)
# In short: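 HepG2 cells transiently transfected with multiplexed GAL4-UAS reporter units, dosed 24 h with 3 nM 6-alpha-fluorotestosterone present for partial AR stimulation. Reporter mRNA measured by RT-PCR with capillary electrophoresis; gain-of-signal fitted relative to DMSO.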
# [8] = ATG_M_32_XSP1: Attagene TRANS-FACTORIAL Multi-Species (XSP1) HepG2 Assay for M32 Transcription Factor (Internal Marker) (AID 2283799)
# In short: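 HepG2 cells transiently transfected with multi-species TRANS reporter units, dosed 24 h with 3 nM 6-alpha-fluorotestosterone present. Internal-marker reporter mRNA quantified by RT-PCR and capillary electrophoresis; positive-direction fit versus DMSO.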
# [9] = molecular target: Peroxisome proliferator-activated receptor gamma (Homo sapiens) (UniProt P37231); experiment: ATG_hPPARg_XSP1: Attagene TRANS-FACTORIAL Multi-Species (XSP1) HepG2 Assay for human Peroxisome Proliferator-activated Receptor gamma (PPARg) (AID 2283800)
# In short: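 HepG2 cells transiently transfected with GAL4-UAS reporter units carrying chimeric NR-Gal4 proteins; 3 nM 6-alpha-fluorotestosterone present. After 24 h dosing, reporter mRNA quantified by RT-PCR and capillary electrophoresis; gain of signal relative to DMSO.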
# [10] = tested on: zebrafish Peroxisome Proliferator-activated Receptor gamma (PPARg), gene 557037; experiment: ATG_zfPPARg_XSP1: Attagene TRANS-FACTORIAL Multi-Species (XSP1) HepG2 Assay for zebrafish Peroxisome Proliferator-activated Receptor gamma (PPARg) (AID 2283801)
# In short: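 HepG2 cells transiently transfected with GAL4-UAS reporter units including a zebrafish PPARg–GAL4 chimera, dosed 24 h with 3 nM 6-alpha-fluorotestosterone present. Reporter mRNA quantified by RT-PCR, FAM labelling, HpaI digestion and capillary electrophoresis; induction versus DMSO.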
# [11] = molecular target: mouse Peroxisome Proliferator-activated Receptor gamma (PPARg), Pparg (gene 19016) (UniProt P37238); experiment: ATG_mPPARg_XSP1: Attagene TRANS-FACTORIAL Multi-Species (XSP1) HepG2 Assay for mouse Peroxisome Proliferator-activated Receptor gamma (PPARg) (AID 2283802)
# In short: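 HepG2 cells transiently transfected with GAL4-UAS reporter units driven by mouse PPARg–GAL4 chimera; 3 nM 6-alpha-fluorotestosterone present. After 24 h dosing, reporter mRNA quantified by RT-PCR, fluorescent labelling and capillary electrophoresis; gain of signal versus DMSO.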
# [12] = molecular target: Nuclear receptor subfamily 1 group I member 2 (Mus musculus) (UniProt O54915); experiment: ATG_mPXR_XSP1: Attagene TRANS-FACTORIAL Multi-Species (XSP1) HepG2 Assay for mouse Pregnane X Receptor (PXR) (AID 2283803)
# In short: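 Transiently transfected HepG2 cells expressing a receptor-Gal4 chimera drive a GAL4-UAS reporter; 3 nM 6-alpha-fluorotestosterone included. Reporter mRNA read 24 h post-dose by RT-PCR and capillary electrophoresis; gain of signal relative to DMSO.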
# [13] = molecular target: human Thyroid hormone Receptor alpha (TRa), THRA (gene 7067) (UniProt P10827); experiment: ATG_hTRa_XSP1: Attagene TRANS-FACTORIAL Multi-Species (XSP1) HepG2 Assay for human Thyroid hormone Receptor alpha (TRa) (AID 2283805)
# In short: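 HepG2 cells transiently transfected with GAL4-UAS reporter units expressing chimeric NR-Gal4 proteins, dosed 24 hours with 3 nM 6-alpha-fluorotestosterone present. Reporter mRNA measured by RT-PCR and capillary electrophoresis; gain of signal fitted versus DMSO.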
# [14] = tested on: turtle Thyroid Hormone Receptor, alpha (TRa), gene 101949057; experiment: ATG_trTRa_XSP1: Attagene TRANS-FACTORIAL Multi-Species (XSP1) HepG2 Assay for turtle Thyroid Hormone Receptor, alpha (TRa) (AID 2283806)
# In short: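 HepG2 cells transiently transfected with GAL4-UAS reporter units and chimeric receptor-Gal4 constructs, with 3 nM 6-alpha-fluorotestosterone present. Reporter mRNA was quantified 24 h after dosing by RT-PCR, 6-FAM labelling and capillary electrophoresis; gain of signal versus DMSO.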
# [15] = molecular target: zebrafish Thyroid Hormone Receptor alpha (TRa), thraa (gene 30670) (UniProt Q98867); experiment: ATG_zfTRa_XSP1: Attagene TRANS-FACTORIAL Multi-Species (XSP1) HepG2 Assay for zebrafish Thyroid Hormone Receptor alpha (TRa) (AID 2283807)
# In short: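 HepG2 cells transiently transfected with GAL4-UAS reporter units including a zebrafish TRa–Gal4 chimera, dosed 24 h with 3 nM 6-alpha-fluorotestosterone present. Reporter mRNA quantified by RT-PCR and capillary electrophoresis; gain versus DMSO.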
# [16] = molecular target: human Thyroid hormone Receptor beta (TRb), THRB (gene 7068) (UniProt P10828); experiment: ATG_hTRb_XSP1: Attagene TRANS-FACTORIAL Multi-Species (XSP1) HepG2 Assay for human Thyroid hormone Receptor beta (TRb) (AID 2283808)
# In short: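 HepG2 cells transiently transfected with reporter units driving GAL4-UAS reporters for chimeric NR-Gal4 proteins; 24 h chemical exposure with 3 nM 6-alpha-fluorotestosterone present. Reporter mRNA quantified by RT-PCR and capillary electrophoresis, gain of signal versus DMSO.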
# [17] = ATG_M_06_XSP1: Attagene TRANS-FACTORIAL Multi-Species (XSP1) HepG2 Assay for M06 Transcription Factor (Internal Marker) (AID 2283790)
# In short: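 Transfected HepG2 multi-reporter system treated 24 h in the presence of 3 nM 6-alpha-fluorotestosterone. The M06 internal marker transcript was quantified by RT-PCR with capillary electrophoresis as a background control, and gain of signal was scored versus DMSO.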
# [18] = ATG_M_61_XSP1: Attagene TRANS-FACTORIAL Multi-Species (XSP1) HepG2 Assay for M61 Transcription Factor (Internal Marker) (AID 2283797)
# In short: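 HepG2 cells transiently transfected with multiplexed GAL4-driven reporter units, dosed 24 h with 3 nM 6-alpha-fluorotestosterone present. Reporter mRNA quantified by RT-PCR, 6-FAM labelling, HpaI digestion and capillary electrophoresis; internal-marker background control, gain of signal versus DMSO.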
# [19] = molecular target: frog Thyroid hormone Receptor alpha (TRa), thra-a (gene 397942) (UniProt P15204); experiment: ATG_frTRa_XSP1: Attagene TRANS-FACTORIAL Multi-Species (XSP1) HepG2 Assay for frog Thyroid hormone Receptor alpha (TRa) (AID 2283804)
# In short: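 HepG2 cells transiently transfected with frog TRa-GAL4 chimeric reporter units, dosed 24 hr with 3 nM 6-alpha-fluorotestosterone present; reporter mRNA quantified by RT-PCR, fluorescent labelling and capillary electrophoresis, gain of signal versus DMSO.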
# [20] = tested on: turtle Androgen Receptor (AR), gene 101947425; experiment: ATG_trAR_XSP1: Attagene TRANS-FACTORIAL Multi-Species (XSP1) HepG2 Assay for turtle Androgen Receptor (AR) (AID 2283786)
# In short: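 HepG2 cells transiently transfected with a turtle AR–GAL4 chimera and GAL4-UAS reporter, co-treated with 3 nM 6-alpha-fluorotestosterone for partial stimulation. Reporter mRNA is quantified at 24 h by RT-PCR and capillary electrophoresis, gain-of-signal versus DMSO.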
# AR (gene 367), sequence (P10275 whole entry, looked up): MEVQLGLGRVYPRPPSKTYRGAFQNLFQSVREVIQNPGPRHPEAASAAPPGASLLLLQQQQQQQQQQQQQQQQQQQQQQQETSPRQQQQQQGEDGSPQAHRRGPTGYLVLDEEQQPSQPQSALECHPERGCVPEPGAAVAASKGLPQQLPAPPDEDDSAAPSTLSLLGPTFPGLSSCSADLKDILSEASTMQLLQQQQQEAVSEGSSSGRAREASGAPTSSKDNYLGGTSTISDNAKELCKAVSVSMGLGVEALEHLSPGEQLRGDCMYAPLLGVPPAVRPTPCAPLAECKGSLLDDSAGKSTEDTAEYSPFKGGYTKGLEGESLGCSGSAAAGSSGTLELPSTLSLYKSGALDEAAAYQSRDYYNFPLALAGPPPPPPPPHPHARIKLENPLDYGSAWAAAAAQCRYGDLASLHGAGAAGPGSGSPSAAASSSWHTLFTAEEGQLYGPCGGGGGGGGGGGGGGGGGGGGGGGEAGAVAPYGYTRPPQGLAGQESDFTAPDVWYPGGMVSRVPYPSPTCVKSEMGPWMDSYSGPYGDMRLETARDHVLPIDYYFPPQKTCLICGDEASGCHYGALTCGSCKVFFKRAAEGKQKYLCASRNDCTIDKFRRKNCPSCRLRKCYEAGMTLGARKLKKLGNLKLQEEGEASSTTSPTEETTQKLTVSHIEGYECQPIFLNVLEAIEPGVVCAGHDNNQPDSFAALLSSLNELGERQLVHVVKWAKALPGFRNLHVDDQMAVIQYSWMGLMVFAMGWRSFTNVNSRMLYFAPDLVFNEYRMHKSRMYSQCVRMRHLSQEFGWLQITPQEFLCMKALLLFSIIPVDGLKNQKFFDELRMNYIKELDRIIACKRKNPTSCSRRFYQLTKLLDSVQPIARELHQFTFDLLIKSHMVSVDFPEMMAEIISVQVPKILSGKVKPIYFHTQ
# zebrafish Thyroid Hormone Receptor alpha (TRa), thraa (gene 30670), sequence (Q98867 whole entry, looked up, the tested form may be a part): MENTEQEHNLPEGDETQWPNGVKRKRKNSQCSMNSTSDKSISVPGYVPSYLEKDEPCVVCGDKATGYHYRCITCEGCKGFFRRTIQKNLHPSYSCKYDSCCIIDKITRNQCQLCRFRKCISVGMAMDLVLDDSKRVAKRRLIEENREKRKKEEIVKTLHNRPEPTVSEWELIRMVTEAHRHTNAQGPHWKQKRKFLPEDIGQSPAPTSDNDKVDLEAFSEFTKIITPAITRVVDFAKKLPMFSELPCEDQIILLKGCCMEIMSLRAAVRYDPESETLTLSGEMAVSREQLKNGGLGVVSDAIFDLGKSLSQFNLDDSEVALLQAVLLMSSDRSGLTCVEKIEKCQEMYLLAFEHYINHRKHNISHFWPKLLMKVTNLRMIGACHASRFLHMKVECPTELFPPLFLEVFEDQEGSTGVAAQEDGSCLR
# human Thyroid hormone Receptor alpha (TRa), THRA (gene 7067), sequence (P10827 whole entry, looked up, the tested form may be a part): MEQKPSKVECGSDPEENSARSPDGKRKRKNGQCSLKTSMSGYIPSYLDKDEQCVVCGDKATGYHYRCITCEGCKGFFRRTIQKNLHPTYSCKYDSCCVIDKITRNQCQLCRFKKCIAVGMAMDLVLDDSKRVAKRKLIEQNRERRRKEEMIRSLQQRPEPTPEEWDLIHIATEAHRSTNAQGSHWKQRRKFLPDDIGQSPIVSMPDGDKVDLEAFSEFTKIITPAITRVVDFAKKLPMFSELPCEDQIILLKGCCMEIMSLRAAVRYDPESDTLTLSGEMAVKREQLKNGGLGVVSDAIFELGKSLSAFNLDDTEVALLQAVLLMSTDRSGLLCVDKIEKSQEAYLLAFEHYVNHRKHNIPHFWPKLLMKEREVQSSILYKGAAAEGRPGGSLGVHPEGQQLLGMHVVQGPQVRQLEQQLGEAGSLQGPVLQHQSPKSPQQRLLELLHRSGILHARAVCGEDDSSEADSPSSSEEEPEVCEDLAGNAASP
# human Thyroid hormone Receptor beta (TRb), THRB (gene 7068), sequence (P10828 whole entry, looked up, the tested form may be a part): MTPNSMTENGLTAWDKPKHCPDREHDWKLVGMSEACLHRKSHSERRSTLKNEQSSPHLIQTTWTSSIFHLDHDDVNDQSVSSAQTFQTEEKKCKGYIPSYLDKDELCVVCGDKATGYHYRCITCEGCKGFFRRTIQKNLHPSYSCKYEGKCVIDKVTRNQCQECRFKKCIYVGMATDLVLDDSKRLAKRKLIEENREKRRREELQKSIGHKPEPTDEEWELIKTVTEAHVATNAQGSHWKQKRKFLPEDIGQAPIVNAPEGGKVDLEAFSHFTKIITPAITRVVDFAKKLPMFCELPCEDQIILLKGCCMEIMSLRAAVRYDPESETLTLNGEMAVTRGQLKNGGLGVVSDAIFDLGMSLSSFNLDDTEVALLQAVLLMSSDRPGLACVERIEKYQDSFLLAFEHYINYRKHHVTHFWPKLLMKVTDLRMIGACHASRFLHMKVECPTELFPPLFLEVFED
# Nuclear receptor subfamily 1 group I member 2 (Mus musculus), sequence (O54915 whole entry, looked up, the tested form may be a part): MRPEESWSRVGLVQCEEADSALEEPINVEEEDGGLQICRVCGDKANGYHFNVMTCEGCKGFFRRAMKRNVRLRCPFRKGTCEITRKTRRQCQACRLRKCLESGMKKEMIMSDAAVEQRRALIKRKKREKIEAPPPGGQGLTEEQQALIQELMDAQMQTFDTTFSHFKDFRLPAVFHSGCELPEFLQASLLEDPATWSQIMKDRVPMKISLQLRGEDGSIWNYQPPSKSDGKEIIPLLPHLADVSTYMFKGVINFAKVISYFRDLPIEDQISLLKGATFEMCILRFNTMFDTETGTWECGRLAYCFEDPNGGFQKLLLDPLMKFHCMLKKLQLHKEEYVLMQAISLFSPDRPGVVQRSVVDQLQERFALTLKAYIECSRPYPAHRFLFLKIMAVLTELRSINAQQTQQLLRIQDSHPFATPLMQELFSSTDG
# frog Thyroid hormone Receptor alpha (TRa), thra-a (gene 397942), sequence (P15204 whole entry, looked up, the tested form may be a part): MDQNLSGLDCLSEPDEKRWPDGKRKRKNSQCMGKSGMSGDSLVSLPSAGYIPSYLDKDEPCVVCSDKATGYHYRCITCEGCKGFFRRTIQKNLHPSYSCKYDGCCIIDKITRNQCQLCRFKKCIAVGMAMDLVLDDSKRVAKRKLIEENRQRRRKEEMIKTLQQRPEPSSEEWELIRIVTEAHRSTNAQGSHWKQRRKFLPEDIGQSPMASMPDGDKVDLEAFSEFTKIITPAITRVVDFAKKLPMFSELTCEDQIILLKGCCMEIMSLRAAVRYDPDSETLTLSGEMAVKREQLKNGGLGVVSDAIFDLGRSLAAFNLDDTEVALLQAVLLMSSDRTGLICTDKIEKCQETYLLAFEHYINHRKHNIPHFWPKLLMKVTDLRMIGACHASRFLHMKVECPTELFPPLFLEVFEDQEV
# Peroxisome proliferator-activated receptor gamma (Homo sapiens), sequence (P37231 whole entry, looked up, the tested form may be a part): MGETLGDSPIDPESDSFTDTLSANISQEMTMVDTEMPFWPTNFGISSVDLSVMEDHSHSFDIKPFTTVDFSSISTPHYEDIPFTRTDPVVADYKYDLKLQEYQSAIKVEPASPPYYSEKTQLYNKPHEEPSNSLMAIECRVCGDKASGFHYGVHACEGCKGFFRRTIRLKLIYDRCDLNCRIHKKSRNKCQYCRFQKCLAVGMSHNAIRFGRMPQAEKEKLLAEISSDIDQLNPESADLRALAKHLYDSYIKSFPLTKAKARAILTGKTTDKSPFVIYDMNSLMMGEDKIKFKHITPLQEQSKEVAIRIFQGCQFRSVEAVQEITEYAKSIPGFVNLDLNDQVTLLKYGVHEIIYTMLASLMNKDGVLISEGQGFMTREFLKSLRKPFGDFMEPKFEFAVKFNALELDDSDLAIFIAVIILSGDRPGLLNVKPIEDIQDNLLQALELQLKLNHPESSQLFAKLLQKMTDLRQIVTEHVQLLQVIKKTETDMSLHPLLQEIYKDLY
# Estrogen receptor beta (Homo sapiens), sequence (Q92731 whole entry, looked up, the tested form may be a part): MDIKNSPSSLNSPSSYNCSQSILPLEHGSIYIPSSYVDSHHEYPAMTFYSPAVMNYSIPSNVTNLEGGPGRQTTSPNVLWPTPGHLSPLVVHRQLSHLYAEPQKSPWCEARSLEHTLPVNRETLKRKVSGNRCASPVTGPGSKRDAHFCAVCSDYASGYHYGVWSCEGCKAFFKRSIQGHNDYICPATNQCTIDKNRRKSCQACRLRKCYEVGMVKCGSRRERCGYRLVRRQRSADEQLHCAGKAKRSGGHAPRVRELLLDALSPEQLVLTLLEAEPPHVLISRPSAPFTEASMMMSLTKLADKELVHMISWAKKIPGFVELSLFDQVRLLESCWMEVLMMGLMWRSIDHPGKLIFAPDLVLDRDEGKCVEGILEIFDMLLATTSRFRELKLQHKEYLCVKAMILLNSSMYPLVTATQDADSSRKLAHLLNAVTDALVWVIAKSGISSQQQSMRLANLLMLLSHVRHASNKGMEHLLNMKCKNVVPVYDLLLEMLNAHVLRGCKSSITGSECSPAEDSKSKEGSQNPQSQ
# mouse Peroxisome Proliferator-activated Receptor gamma (PPARg), Pparg (gene 19016), sequence (P37238 whole entry, looked up, the tested form may be a part): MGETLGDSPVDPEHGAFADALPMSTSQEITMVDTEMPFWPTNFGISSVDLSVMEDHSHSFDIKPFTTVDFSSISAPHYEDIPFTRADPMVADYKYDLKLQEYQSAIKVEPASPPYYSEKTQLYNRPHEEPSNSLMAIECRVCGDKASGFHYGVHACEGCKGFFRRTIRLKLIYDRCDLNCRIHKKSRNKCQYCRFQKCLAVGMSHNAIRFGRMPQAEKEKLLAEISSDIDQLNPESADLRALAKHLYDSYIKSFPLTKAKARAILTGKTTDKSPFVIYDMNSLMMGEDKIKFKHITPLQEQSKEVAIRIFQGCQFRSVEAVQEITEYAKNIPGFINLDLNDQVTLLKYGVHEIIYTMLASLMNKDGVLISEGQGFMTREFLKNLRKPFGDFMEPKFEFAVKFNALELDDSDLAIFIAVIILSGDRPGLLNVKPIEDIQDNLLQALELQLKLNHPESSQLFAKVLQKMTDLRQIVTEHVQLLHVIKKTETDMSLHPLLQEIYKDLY
smiles,measurement,setting,value
CCC(=O)O[C@H]1CC[C@H]2[C@@H]3CCC4=CC(=O)CC[C@]4(C)[C@H]3CC[C@]12C,AC50,[1],28.6 µM (active)
ClC1=C(Cl)[C@]2(Cl)[C@@H]3[C@H]4C[C@H]([C@@H]5O[C@H]45)[C@@H]3[C@@]1(Cl)C2(Cl)Cl,AC50,[1],88.1 µM (active)
Cc1ccccc1CO[C@@H]1C[C@@]2(C(C)C)CC[C@]1(C)O2,AC50,AR (gene 367) [2],76.6 µM (active)
CCOC(=O)C(O)(c1ccc(Cl)cc1)c1ccc(Cl)cc1,AC50,AR (gene 367) [2],19.2 µM (active)
C=CC(=O)NCNC(=O)C=C,outcome,AR (gene 367) [3],inactive
same,AC50,[1],50 µM (active)
same,outcome,AR (gene 367) [2],inactive
CC(C)(c1ccccc1)c1ccc(O)cc1,AC50,[4],50 µM (active) and 24.3 µM (active) and 88.6 µM (active)
same,AC50,[5],0.227 µM (active)
same,outcome,[6],inactive
same,outcome,[7],inactive
same,outcome,[8],inactive
same,outcome,[9],inactive
same,outcome,[10],inactive
same,outcome,[11],inactive
same,outcome,[12],inactive
same,outcome,[13],inactive
same,outcome,[14],inactive
same,outcome,[15],inactive
same,outcome,[16],inactive
CCCCCCOC(=O)c1ccccc1C(=O)OCCCCCC,outcome,[4],inactive
same,outcome,[1],inactive
CC1=C2C[C@H]3[C@@H](CC=C4C[C@@H](O)CC[C@@]43C)[C@@H]2CC[C@]12O[C@@H]1C[C@H](C)CN[C@H]1[C@H]2C,outcome,[4],inactive
same,outcome,[1],inactive
same,AC50,AR (gene 367) [2],80.8 µM (active)
CCCCCCCCOC(=O)c1ccccc1C(=O)OCCCCCCCC,outcome,AR (gene 367) [3],inactive
same,AC50,AR (gene 367) [2],50 µM (active)
CC(C)(O)C(=O)Nc1ccc([N+](=O)[O-])c(C(F)(F)F)c1,outcome,AR (gene 367) [3],inactive
same,outcome,[17],inactive
same,outcome,[18],inactive
same,outcome,[10],inactive
same,outcome,[12],inactive
same,outcome,[19],inactive
same,AC50,[13],50 µM (active)
same,AC50,[14],30.6 µM (active)
same,outcome,[15],inactive
same,AC50,[16],18.2 µM (active)
COS(=O)(=O)OC,outcome,[1],inactive
CCNc1nc(NC(C)C)nc(SC)n1,outcome,AR (gene 367) [3],inactive
same,outcome,[1],inactive
same,outcome,AR (gene 367) [2],inactive
O=NN(c1ccccc1)c1ccccc1,outcome,[1],inactive
C[C@]12CCC(=O)C=C1CC[C@@H]1[C@@H]2CC[C@@]2(C)[C@H]1CC[C@]2(C)O,AC50,[20],0.0018 µM (active)
same,outcome,[17],inactive
same,outcome,[18],inactive
same,outcome,[12],inactive
same,outcome,[19],inactive
same,outcome,[13],inactive
same,outcome,[14],inactive
same,outcome,[15],inactive
same,outcome,[16],inactive
Cc1cc(O)ccc1Cl,outcome,[1],inactive
CCCCCCCCCC[N+](C)(C)CCCCCCCCCC,AC50,[4],5.4 µM (active)
same,AC50,[1],2.5 µM (active)
NS(=O)(=O)C(F)(F)C(F)(F)C(F)(F)C(F)(F)C(F)(F)C(F)(F)C(F)(F)C(F)(F)F,AC50,[4],77.8 µM (active) and 132 µM (active)
same,AC50,AR (gene 367) [2],66.1 µM (active)
